The sample as a whole holds a higher share of hits than the screen did.
TTR transcr act: TTR transcription activation, primary screen; AID 1117267; activation, % at 16.7 µM; 1.3% of 92,000 active; SH-SY5Y TTR promoter Gaussia luciferase, luminescence; 100% = recombinant luciferase protein wells;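 active means activation above the mean of all tested compounds plus 3 SD, cut at about 9.5% in these data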;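 further: cells exposed to compounds for one day before reading; 0% = median of all test compound wells on the plate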
HuH7 TTR inh: decreases TTR transcription in HuH7 cells in activator counter-screen. shares compounds with TTR transcr act. HuH7 TTR promoter-Gaussia luciferase reporter, luminescence. inhibition, % at 16.7 µM. 4% of 1,100 active. AID 1117279;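 active means average inhibition above the solvent-only control wells' mean plus 3 SD, cut at about 15% in these data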;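 further: 0% = cells with DMSO only and 100% = cells with inhibitor control FD; inhibitors lower well luminescence so higher value means more inhibition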
TTR act confirm: human TTR transcription activation, confirmation. shares compounds with TTR transcr act. SHSY5Y TTR promoter Gaussia luciferase, luminescence; 100% = purified Lucia enzyme wells, no cells. activation, % at 16.7 µM. 1,100 tested, under 10 active. AID 1117280;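 active means mean activation above a set limit taken from the earlier primary screen, cut at about 11% in these data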;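 further: 0% = DMSO-treated cells and 100% = recombinant Lucia luciferase without cells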
* marks the source's active call; other numbers are inactive results.

SMILES	TTR transcr act	others
CCCN=C(C)C1=C(O)c2ccccc2C1=O	1.8
Clc1cccc(CNC2CCC23CCCCC3)c1 (centres undefined)	0.6
COc1ccc(C(C)(NC(C)=O)c2nc(-c3cccc(C(=O)O)c3)cs2)cc1 (centres undefined)	10.0*	HuH7 TTR inh=-19.9;TTR act confirm=0.0
N/C(=N\OC(=O)c1ccc(F)cc1)c1ccccc1	-0.4
COC(=O)[C@]12C[C@H](CC(=O)NCc3ccc(C)o3)C(=O)N(CCc3ccc(OC)c(OC)c3)C1=C[C@H](COCc1ccccc1)O[C@@H]2C	1.0
Cc1ccc(C)c(OCC(=O)O/N=C(\N)c2cccnc2)c1	1.1
O=C(COC(=O)C1CCN(C(=O)c2ccc(Cl)cc2)CC1)c1ccco1	2.0
COC(=O)[C@H]1[C@@H](C)N(CCc2cc(OC)c(OC)c(OC)c2)C(=O)N[C@H]1c1ccccc1	-1.0
CCOC(=O)CN(C(=O)COc1nc(C)cc(C)c1C#N)c1ccc(F)cc1	-0.8
COc1ccc(C(OC(=O)c2ccco2)C(=O)NC(C)(C)C)cc1 (centres undefined)	25.6*	HuH7 TTR inh=-1.9;TTR act confirm=-0.9
COC(=O)C1=C(C(=O)OC)[C@@]2([C@H](Cc3ccc(C)cc3)Nc3ccccc3)C=C[C@@H]1O2	2.2
O=C(CCC(=O)N/N=C/c1ccco1)N/N=C/c1ccco1	-1.1
CCCCCN1C/C=C\C(c2ccc(OC)cc2)N(Cc2ccc(F)cc2)C(=O)C1 (centres undefined)	2.5
Cc1cccc(NC(=O)C2CC3CCC2C3)c1C (centres undefined)	1.8
Cc1ccc(N/C=C2\CCCCC2=O)nc1	9.9*	HuH7 TTR inh=-8.5;TTR act confirm=-0.3
CC(C)c1ccc(OCC(=O)Nc2ccncc2)cc1	-0.7
C[C@@H]1CN([C@@H](C)CO)C(=O)c2cccc(NS(C)(=O)=O)c2O[C@H]1CN(C)Cc1ccc(C(=O)O)cc1	5.0
COc1ccc(CN(C(=O)/C=C/c2ccco2)C2CCS(=O)(=O)C2)cc1OC (centres undefined)	-0.2
COc1cc(C(=O)N2C[C@H]3CC[C@H]2C3)ccc1OC1CCN(C(C)=O)CC1	0.0
O=S1(=O)c2ccc(N3CCC[C@@H]3CO)cc2O[C@H]2CCN1C2	-0.3
CCN(CC)CCCNC(=O)C1(N[C@@H](Cc2c[nH]c3ccccc23)C(=O)NCC(OC)OC)CCCCC1	0.4
CCCNC(=O)c1ccc(N2CCC3(CC2)CC(c2ccccc2)=NO3)c(NC(=O)c2ccco2)c1	19.2*	HuH7 TTR inh=19.2*;TTR act confirm=-1.5
CCC(OC(=O)c1ccco1)C(=O)NCc1ccc(OC)cc1 (centres undefined)	-1.2
CCOC(=O)CCCCC(=O)NC(CO)C(=O)NC (centres undefined)	9.9*	HuH7 TTR inh=-5.1;TTR act confirm=0.3
C[C@@H]1CN([C@@H](C)CO)C(=O)CCCn2cc(nn2)CO[C@H]1CN(C)S(=O)(=O)c1cccc(C#N)c1	-1.5
SMILES	TTR transcr act	others
COc1ccc(/C=N/N2CCN(C)CC2)c(OC)c1OC	4.5
O=C(OCC#CCSc1nnc(-c2cccc3ccccc23)o1)c1ccc(SC(F)(F)F)cc1	-1.3
COc1cccc(CN2CCN(S(=O)(=O)c3ccccc3)CC2)c1OC	8.1
CC(C)(C)c1cc(C(=O)NC2CC2)n(Cc2ccc(F)cc2)n1	9.7*	HuH7 TTR inh=-28.3;TTR act confirm=0.7
O=C(NCCCc1ccccc1)[C@H](CO)NC1(C(=O)NCCc2c[nH]c3ccccc23)CCCCC1	1.5
CC(C)[C@H](NC(=O)[C@@H]1Cc2ccccc2CN1C(=O)OC(C)(C)C)C(=O)NCC1CCC(C(=O)O)CC1 (some centres undefined)	-0.3
Cc1cccc(NC(=S)Nc2cccc(C)n2)n1	1.0
O=C(CN(Cc1ccc(Br)cc1)S(=O)(=O)c1ccccc1)NCc1ccccn1	21.9*	HuH7 TTR inh=-21.9;TTR act confirm=1.4
COc1cc(O)c([C@@H](CC(=O)N2CC(C)CC(C)C2)c2ccc3c(c2)OCO3)c(OC)c1 (some centres undefined)	1.2
CC(C)C[C@H](NC1(C(=O)NC2CCCCC2)CCCCC1)C(=O)NCC(c1ccccc1)c1ccccc1	2.3
COc1ccc(C(=O)N2CCN(C)C(C)C2)cc1OC1CCN(C(C)=O)CC1 (centres undefined)	-0.3
COc1ccc(N2CCN(C(=O)c3ccc4c(c3)OCO4)CC2)cc1	20.9*	HuH7 TTR inh=-12.6;TTR act confirm=1.1
CCOC(=O)N1CCN(C(=O)COC(=O)c2ccc(N(C)C)cc2)CC1	-0.4
COc1ccc(C(C)=O)cc1CSc1nnc2c(Cl)cc(Cl)cn12	0.8
Cc1cc(C)c(C)c(OCC(=O)O/N=C(\N)c2cccnc2)c1	-0.5
CS(=O)(=O)c1ccc(C(=O)OCC#CCSc2nnc(-c3cccc4ccccc34)o2)cc1	-0.9
Cc1ccccc1NC(=O)/C(=C\c1cccs1)NC(=O)c1ccco1	1.9
C[C@@H]1CN([C@@H](C)CO)C(=O)c2cccc(NS(C)(=O)=O)c2O[C@H]1CN(C)Cc1ccc(Oc2ccccc2)cc1	18.5*	HuH7 TTR inh=4.7;TTR act confirm=-0.4
O=C(C1CCC1)n1ccc2ccc(-c3ccc4ccn(Cc5ccccc5)c4c3)cc21	-1.5
COC[C@H]1CCCN1c1ccc2c(c1)OCCCN(C1CC1)S2(=O)=O	-0.1
CN1C(=O)c2cc(NC(=O)C3CCOCC3)ccc2OC[C@@H]2O[C@@H](CC(=O)NCc3ccccc3F)CC[C@@H]21	0.4
O=C(OCc1cn(Cc2ccc(F)cc2F)nn1)N1CCOCC1	-1.3
CN(C)Cc1n[nH]c(=O)c2ccccc12	26.2*	HuH7 TTR inh=-7.4;TTR act confirm=-0.5
CC(=O)N(C)c1cccc([N+](=O)[O-])c1	0.3
COP(=O)(O)C(Cc1ccccc1)NC(=O)OCc1ccccc1 (centres undefined)	0.2
SMILES	TTR transcr act	others
CC1(c2ccccc2)NC(=O)N(CC(=O)Nc2ccc3c(c2)OCO3)C1=O (centres undefined)	-1.0
O=S1(=O)c2ccc(N3CCC[C@H]3CO)cc2OCCCN1C1CC1	1.2
Cc1nc2sc(C(c3ccc(Cl)cc3)N3CCOCC3)c(O)n2n1 (centres undefined)	-0.6
O=C(C1CCCCC1)N1C[C@H](n2cc(-c3ccc(F)cc3)nn2)[C@@H](O)C[C@@H]1c1ccccc1	12.9*	HuH7 TTR inh=-7.2;TTR act confirm=-1.1
CCCCn1c(=O)n(Cc2cccc(F)c2)c(=O)c2c1ncn2Cc1ccco1	19.3*	HuH7 TTR inh=-4.8;TTR act confirm=-0.3
CCC[C@H]1[C@@H](NC(=O)c2cccc(Cl)c2)CC[C@@]23CCCN2C(=O)CCC[C@@H]13	0.3
O=C(CN1CCOCC1)NCCNS(=O)(=O)c1ccccc1	0.1
Cc1cccn2cc(-c3ccc(S(=O)(=O)N4CCOCC4)cc3)nc12	0.0
C[C@H]1CCCN1c1cccc2c1S(=O)(=O)N1CC[C@H](C1)O2	6.0
COc1ccc(OC)c(C2C(C(=O)O)c3ccccc3C(=O)N2C)c1 (centres undefined)	-1.9
Cc1cccc(CNC(=S)OCCN2CCCC23CCC(c2ccccc2)CC3)c1 (centres undefined)	-0.4
O=C(CN1C(=O)CNC1=O)Nc1cc(Cl)cc(Cl)c1	-1.8
O=C(Nc1ccccc1Cl)OC1CC2CC1[C@H]1CCCCN1[C@H]2Cc1ccccc1 (some centres undefined)	-0.7

Source: PubChem BioAssay
